Test results: PubChem BioAssay AID1159580 (chemical genetic matrix, 2015)
Out of some 5,500 compounds screened, about 2,000 (36%) were called active. About 18% were inconclusive and are not listed. No stated cut-off is given here; in the data, active means normalized growth mostly below about 0.91 (no sharp cut-off); inconclusive means no clear call, values can overlap the other calls; inactive means mostly above about 0.92. Some of the results follow.

Test: chemical genetic growth profiling, strain panel (AID 1159580);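 further: tested at 20 µM; growth read once vehicle control cultures reached saturation at 30 °C; 1 = growth at the plate median or of vehicle wells; lower values mean less growth of the strain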
Conditions: growth OD

Measured: normalized growth

CN(C)C(=O)Nc1ccc(Cl)c(Cl)c1
inactive: S. cerevisiae deletion strains, locus YJR075W, strain HOC1, active compounds read low 0.958 | S. cerevisiae deletion strains, locus YKL009W, strain mrt4, active compounds read low 0.97 | S. cerevisiae deletion strains, locus YKL068W, active compounds read low 1 | S. cerevisiae deletion strains, locus YKL085W, strain MDH1 (second series), active compounds read low 1 | S. cerevisiae deletion strains, locus YKL085W, strain MDH1, active compounds read low 1 | S. cerevisiae deletion strains, locus YKL160W, strain elf1, active compounds read low 0.955 | S. cerevisiae deletion strains, locus YKL190W, strain CNB1, active compounds read low 0.996 | S. cerevisiae deletion strains, locus YKR001C, strain vps1, active compounds read low 0.984 | S. cerevisiae deletion strains, locus YKR026C, strain gcn3, active compounds read low 0.993 | S. cerevisiae deletion strains, locus YKR091W, strain srl3, active compounds read low 0.982 | S. cerevisiae deletion strains, locus YLL001W, strain dnm1, active compounds read low 0.901 | S. cerevisiae deletion strains, locus YLL026W, active compounds read low 0.991 | S. cerevisiae deletion strains, locus YLL041C, strain sdh2, active compounds read low 0.994 | S. cerevisiae deletion strains, locus YLR027C, strain aat2, active compounds read low 0.969 | S. cerevisiae deletion strains, locus YLR039C, strain RIC1, active compounds read low 1.04 | S. cerevisiae deletion strains, locus YLR058C, strain SHM2, active compounds read low 0.991 | S. cerevisiae deletion strains, locus YLR102C, strain apc9, active compounds read low 1 | S. cerevisiae deletion strains, locus YLR113W, strain HOG1, active compounds read low 0.909 | S. cerevisiae deletion strains, locus YLR221C, strain rsa3, active compounds read low 0.963 | S. cerevisiae deletion strains, locus YLR258W, strain gsy2, active compounds read low 0.984 | S. cerevisiae deletion strains, locus YLR262C, strain YPT6 (second series), active compounds read low 0.996 | S. cerevisiae deletion strains, locus YLR262C, strain YPT6, active compounds read low 1.01 | S. cerevisiae deletion strains, locus YLR268W, strain sec22, active compounds read low 0.988 | S. cerevisiae deletion strains, locus YLR320W, strain mms22, active compounds read low 0.98 | S. cerevisiae deletion strains, locus YLR330W, strain CHS5, active compounds read low 0.994 | S. cerevisiae deletion strains, locus YLR342W, strain FKS1 (second series), active compounds read low 0.983 | S. cerevisiae deletion strains, locus YLR342W, strain FKS1, active compounds read low 0.985 | S. cerevisiae deletion strains, locus YLR357W, strain rsc2, active compounds read low 0.969 | S. cerevisiae deletion strains, locus YLR370C, strain arc18, active compounds read low 0.965 | S. cerevisiae deletion strains, locus YLR371W, strain rom2, active compounds read low 1 | S. cerevisiae deletion strains, locus YLR384C, strain iki3, active compounds read low 1.01 | S. cerevisiae deletion strains, locus YLR418C, strain cdc73, active compounds read low 0.85 | S. cerevisiae deletion strains, locus YML016C, strain PPZ1, active compounds read low 0.993 | S. cerevisiae deletion strains, locus YML032C, strain rad52, active compounds read low 0.994 | S. cerevisiae deletion strains, locus YML120C, strain ndi1, active compounds read low 0.985 | S. cerevisiae deletion strains, locus YML124C, strain tub3, active compounds read low 1 | S. cerevisiae deletion strains, locus YMR058W, strain fet3, active compounds read low 0.992 | S. cerevisiae deletion strains, locus YMR078C, strain ctf18, active compounds read low 0.999 | S. cerevisiae deletion strains, locus YMR125W, strain sto1, active compounds read low 1.04 | S. cerevisiae deletion strains, locus YMR129W, active compounds read low 0.991 | S. cerevisiae deletion strains, locus YMR205C, strain PFK2, active compounds read low 0.917 | S. cerevisiae deletion strains, locus YMR223W, strain ubp8, active compounds read low 0.987 | S. cerevisiae deletion strains, locus YMR231W, strain pep5, active compounds read low 1 | S. cerevisiae deletion strains, locus YMR263W, strain SAP30, active compounds read low 0.956 | S. cerevisiae deletion strains, locus YMR307W, strain GAS1, active compounds read low 0.812 | S. cerevisiae deletion strains, locus YNL067W, strain RPL9B, active compounds read low 0.986 | S. cerevisiae deletion strains, locus YNL071W, strain lat1, active compounds read low 0.982 | S. cerevisiae deletion strains, locus YNL128W, strain TEP1, active compounds read low 0.993 | S. cerevisiae deletion strains, locus YNL153C, strain GIM3, active compounds read low 0.996 | S. cerevisiae deletion strains, locus YNL183C, strain NPR1, active compounds read low 0.939 | S. cerevisiae deletion strains, locus YNL209W, strain ssb2, active compounds read low 0.972 | S. cerevisiae deletion strains, locus YNL233W, strain BNI4, active compounds read low 0.97 | S. cerevisiae deletion strains, locus YNL248C, strain rpa49, active compounds read low 1.02 | S. cerevisiae deletion strains, locus YNL250W, strain rad50, active compounds read low 1.01 | S. cerevisiae deletion strains, locus YNL271C, strain bni1, active compounds read low 1 | S. cerevisiae deletion strains, locus YNL298W, strain CLA4, active compounds read low 0.998 | S. cerevisiae deletion strains, locus YNL307C, strain MCK1, active compounds read low 0.935 | S. cerevisiae deletion strains, locus YNL322C, strain KRE1 (second series), active compounds read low 0.969 | S. cerevisiae deletion strains, locus YNL322C, strain KRE1, active compounds read low 1 | S. cerevisiae deletion strains, locus YNR049C, strain mso1, active compounds read low 0.987 | S. cerevisiae deletion strains, locus YNR052C, strain pop2, active compounds read low 1.03 | S. cerevisiae deletion strains, locus YOL006C, strain TOP1, active compounds read low 0.862 | S. cerevisiae deletion strains, locus YOL012C, strain htz1 1.04 | S. cerevisiae deletion strains, locus YOL147C, strain pex11, active compounds read low 1 | S. cerevisiae deletion strains, locus YOR001W, strain rrp6, active compounds read low 1 | S. cerevisiae deletion strains, locus YOR061W, strain CKA2, active compounds read low 1 | S. cerevisiae deletion strains, locus YOR069W, strain VPS5, active compounds read low 1 | S. cerevisiae deletion strains, locus YOR070C, strain gyp1, active compounds read low 0.997 | S. cerevisiae deletion strains, locus YOR080W, strain dia2, active compounds read low 1.01 | S. cerevisiae deletion strains, locus YOR083W, strain WHI5, active compounds read low 0.927 | S. cerevisiae deletion strains, locus YOR106W, strain vam3, active compounds read low 0.919 | S. cerevisiae deletion strains, locus YOR136W, strain idh2, active compounds read low 0.997 | S. cerevisiae deletion strains, locus YOR144C, strain elg1, active compounds read low 1.01 | S. cerevisiae deletion strains, locus YOR184W, strain ser1, active compounds read low 0.929 | S. cerevisiae deletion strains, locus YOR231W, strain MKK1, active compounds read low 0.991 | S. cerevisiae deletion strains, locus YOR265W, strain rbl2, active compounds read low 0.992 | S. cerevisiae deletion strains, locus YOR270C, strain vph1, active compounds read low 0.925 | S. cerevisiae deletion strains, locus YOR290C, strain snf2, active compounds read low 0.926 | S. cerevisiae deletion strains, locus YOR316C, strain cot1, active compounds read low 1 | S. cerevisiae deletion strains, locus YPL051W, strain arl3, active compounds read low 0.956 | S. cerevisiae deletion strains, locus YPL055C, strain LGE1, active compounds read low 0.95 | S. cerevisiae deletion strains, locus YPL078C, strain atp4, active compounds read low 0.988 | S. cerevisiae deletion strains, locus YPL106C, strain sse1, active compounds read low 0.981 | S. cerevisiae deletion strains, locus YPL240C, strain hsp82, active compounds read low 0.982 | S. cerevisiae deletion strains, locus YPL241C, strain CIN2, active compounds read low 1 | S. cerevisiae deletion strains, locus YPL256C, strain CLN2, active compounds read low 0.975 | S. cerevisiae deletion strains, locus YPR119W, strain clb2, active compounds read low 0.996 | S. cerevisiae deletion strains, locus YPR141C, strain kar3, active compounds read low 1 | S. cerevisiae deletion strains, locus YPR163C, strain tif3, active compounds read low 1 | S. cerevisiae deletion strains, locus YPR167C, strain met16, active compounds read low 0.999 | S. cerevisiae deletion strains, strain wtn01, active compounds read low 0.994 | S. cerevisiae strains, strain wild type, active compounds read low 0.995
